Compounds with a hit are over-represented: about 3.8% of the library has one in this group of screens.
NTR1 agonist – activates human neurotensin receptor 1 | activation, % at 20 µM | 0.17% of 330,000 active | NTR1-U2OS beta-arrestin-GFP spot imaging, agonist mode | AID 493036;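 active = activation at or above 40% of the spot to cytoplasm intensity ratio, with at least 20 cells analyzed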;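 also: 0% = DMSO without peptide and 100% = 100 nM NTR1 peptide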
Mdm2-MdmX inh – inhibitors of human Mdm2/MdmX interaction | inhibition, % at 8 µM | SaOS-2 split-luciferase Mdm2/MdmX complementation, luminescence | 3% of 330,000 active;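 active = inhibition of at least 50% at 8 µM in the primary screen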
Target sequence (O15151 whole entry, looked up): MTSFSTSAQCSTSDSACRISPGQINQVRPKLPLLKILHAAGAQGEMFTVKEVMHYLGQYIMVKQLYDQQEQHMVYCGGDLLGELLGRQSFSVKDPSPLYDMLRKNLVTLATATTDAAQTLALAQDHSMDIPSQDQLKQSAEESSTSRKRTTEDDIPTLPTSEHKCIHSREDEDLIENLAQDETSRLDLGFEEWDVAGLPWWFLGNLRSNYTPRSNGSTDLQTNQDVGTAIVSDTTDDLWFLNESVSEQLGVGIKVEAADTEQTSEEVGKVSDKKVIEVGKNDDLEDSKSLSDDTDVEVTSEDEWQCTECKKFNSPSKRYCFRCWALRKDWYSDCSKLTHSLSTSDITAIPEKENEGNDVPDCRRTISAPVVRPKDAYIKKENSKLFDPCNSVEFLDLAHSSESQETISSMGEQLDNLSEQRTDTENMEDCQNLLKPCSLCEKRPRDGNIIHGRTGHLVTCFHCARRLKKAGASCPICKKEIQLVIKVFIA
Target sequence (Q00987 whole entry, looked up): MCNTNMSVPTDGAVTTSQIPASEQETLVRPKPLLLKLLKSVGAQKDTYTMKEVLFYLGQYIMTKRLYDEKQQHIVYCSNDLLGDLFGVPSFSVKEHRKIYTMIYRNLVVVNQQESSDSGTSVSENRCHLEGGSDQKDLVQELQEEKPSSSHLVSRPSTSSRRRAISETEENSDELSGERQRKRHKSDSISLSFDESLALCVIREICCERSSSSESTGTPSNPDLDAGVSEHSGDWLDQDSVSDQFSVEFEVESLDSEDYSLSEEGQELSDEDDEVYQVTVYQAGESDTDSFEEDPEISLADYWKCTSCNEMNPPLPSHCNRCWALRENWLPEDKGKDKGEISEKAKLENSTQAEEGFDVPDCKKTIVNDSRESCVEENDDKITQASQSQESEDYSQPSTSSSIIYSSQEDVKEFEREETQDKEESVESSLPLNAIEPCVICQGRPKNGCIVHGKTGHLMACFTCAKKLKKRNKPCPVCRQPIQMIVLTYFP
Beta apoptosis – blocks beta cell apoptosis | protection from apoptosis, % (test concentration not listed) | 0.8% of 300,000 active | INS-1E cytokine-induced death, ATP luminescence, 48 h; percent of positive-control rescue, neutral wells zero;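 active = Every replicate reaches about 75%, or at least half do and their mean reaches it too, limit read from the data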;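 also: 0% = cytokine-treated negative control wells and 100% = positive control rescue; higher means more ATP so stronger rescue from cytokine killing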
697 NFkB inh – lowers PMA/ionomycin-induced NF-kB signal in 697 B cells; 697 B-cell NF-kB luciferase reporter, 16 h; inhibition, % at 4 µM; 0.33% of 330,000 active; AID 435022; in the data active = inhibition above about 35%
Jurkat NFkB inh – inhibitors of the PMA/ionomycin-induced NF-kB reporter in Jurkat cells | PMA/ionomycin-induced NF-kB luciferase reporter, luminescence | inhibition, % at 4 µM | 0.53% of 330,000 active | AID 435003; in the data active = inhibition above about 50%
A1 inh – inhibitors of the anti-apoptotic protein A1, read as caspase activation; MEF A1-2A-BIM cells, Caspase-Glo 3/7 luminescence, 3 h; percent of clofoctol response, vehicle zero; caspase activation, % (no concentration beside the values); 0.066% of 330,000 active; AID 2462;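 active = over half of replicate activation scores above 10%, or exactly half above 10 with the replicate mean above 10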
Mdm2 MdmX conf – confirmation of human Mdm2/MdmX interaction inhibitors; shares compounds with Mdm2-MdmX inh; inhibition, % at 8 µM; Mdm2-MdmX binding, luminescent assay; 55% of 10,000 active; in the data active = inhibition above about 40%
Full FLuc ctr – inhibits full-length luciferase, flagging false Mdm2/MdmX hits; shares compounds with Mdm2-MdmX inh; SaOS-2 full-length luciferase counterscreen, luminescence; inhibition, % at 8 µM; 77% of 6,200 active; AID 504607;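 active = mean inhibition at 8 µM reaching about 37%, which flags the compound as non-specific, limit read from the data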;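 also: p53-null SaOS-2 cells with luciferase driven by a doxycycline-inducible promoter; compound on cells about two nights before reading with doxycycline added after day one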
Starred values were filed as active, the others as inactive; · = no result given.

SMILES	NTR1 agonist	Mdm2-MdmX inh	Beta apoptosis	697 NFkB inh	Jurkat NFkB inh	A1 inh	Mdm2 MdmX conf	others
Nc1nonc1C(=O)NCCNCc1ccccc1OCc1ccccc1F	-2	56*	3	-34	7	0	11
CCc1sc(C(=O)Nc2nccs2)cc1C	1	-135	1	-51	-103	-9	·
CN(C)c1ccc(C(=O)OCC(=O)Nc2ccc(S(N)(=O)=O)cc2)cc1	1	53*	3	13	3	-1	-12
N/C(=N\NS(=O)(=O)c1ccccc1C(F)(F)F)c1ccccn1	-1	5	1	-3	-16	0	·
Cc1cc(NC(=O)/C=C/C(=O)N(CC(=O)NC2CCCC2)c2cccc3ccccc23)no1	7	53*	-8	21	-2	1	32
COc1ccc(C(=O)C2CCCN(S(=O)(=O)c3ccccc3F)C2)c(C)c1 (centres undefined)	4	7	-8	-20	-1	0	·
COc1ccc(OCC(=O)Nc2cc3oc4ccccc4c3cc2OC)cc1	18	93*	7	8	-16	0	67*	Full FLuc ctr=89*
COc1ccc(NC(=O)Cn2nnc(C(=O)NCc3ccccc3OC)c2N)cc1Cl	11	11	-2	6	7	0	·
Cc1ccccc1/C=C1\CCCc2ccccc2C1=O	2	-242	1	-172	-131	-15	·
N#Cc1c(Oc2ccc3ccccc3c2)sc(C(=O)c2ccccc2)c1N	13	75*	-9	0	0	-1	26
O=C(C(Sc1ccccc1)c1ccc(Br)cc1)N1CCOCC1 (centres undefined)	0	13	0	1	0	1	·
O=c1c2ccccc2nc(CSc2nnnn2-c2ccccc2)n1-c1ccccc1Cl	1	68*	17	16	5	0	43*	Full FLuc ctr=64*
COc1ccccc1C(=O)NCCC(=O)Nc1ncccc1C	-1	24	-11	-2	-1	0	·
COc1ccccc1NC(=O)c1ccc(NC(=O)CSc2nc(N)cc(=O)[nH]2)cc1	2	-4	6	16	-5	0	·
CC1(C)CC(NC(=O)C2CCN(S(=O)(=O)c3ccccc3C(F)(F)F)CC2)CC(C)(C)N1	-1	-4	·	3	-22	0	·
Cc1cc2oc(=O)c(CC(=O)NCCCN(C)C)c(C)c2c2occ(C(C)(C)C)c12	36	94*	8	-43	-3	-1	76*	Full FLuc ctr=41*
Cc1cccc(CC(Cc2nc3ccccc3[nH]2)c2nc3ccccc3[nH]2)c1 (centres undefined)	2	75*	2	6	-10	0	4
Cc1ccc(NC(=O)c2oc3ccccc3c2COC(C)C)cc1S(=O)(=O)N1CCOCC1	3	26	5	-26	6	0	·
COC(=O)/C(=C\Nc1ccc(Cl)c2ccccc12)c1ncc(C(F)(F)F)cc1Cl	2	59*	0	5	10	0	4
O=C(NCC1COc2ccccc2O1)c1ccc(NC(=O)C(c2ccccc2)c2ccccc2)cc1 (centres undefined)	-1	63*	21	-24	-5	0	45*	Full FLuc ctr=55*
O=C(CCN1C(=O)/C(=C\c2ccccc2Cl)SC1=S)N1CCN(c2ccccc2)CC1	5	98*	-16	-10	7	1	80*	Full FLuc ctr=42*
COc1ccc(CN(C)C(=O)Cc2c[nH]c3ccccc23)cc1	0	-10	-12	-5	14	0	·
O=C(Nc1ccccn1)c1sc2cc([N+](=O)[O-])ccc2c1Cl	1	-32	13	-35	-80	-3	·
CN1CCN(c2oc(-c3ccccc3)nc2S(=O)(=O)c2ccc(Br)cc2)CC1	6	-6	·	8	9	0	·
CC1(C)Cc2c(sc(NC(=O)c3ccc(S(=O)(=O)N4CCCCCC4)cc3)c2C(N)=O)C(C)(C)N1	2	85*	·	-21	11	-1	17
SMILES	NTR1 agonist	Mdm2-MdmX inh	Beta apoptosis	697 NFkB inh	Jurkat NFkB inh	A1 inh	Mdm2 MdmX conf	others
Cc1ccc(-c2oc3ccccc3c(=O)c2O)cc1	12	84*	20	1	-36	-2	51*	Full FLuc ctr=25
O=C(Nc1cc2nn(-c3ccccc3)nc2cc1Cl)c1ccco1	0	19	-1	-152	-115	-3	·
NS(=O)(=O)c1ccc(CCNC(=O)CN2CCN(Cc3cccc(C(F)(F)F)c3)CC2)cc1	0	-12	-2	-7	11	0	·
Cc1cc(C)cc(NC(=O)[C@H](Cc2c[nH]c3ccccc23)NC(=O)[C@@H]2Cc3ccccc3CN2)c1	2	60*	-5	-17	-10	-1	15
CCN(c1ccccc1)S(=O)(=O)c1ccc(C(=O)Nc2ccncc2)cc1	1	34	-9	-13	14	1	·
CCC(C)[C@H]1CN=C(N)N1CCc1cc(C(F)(F)F)cc(C(F)(F)F)c1 (some centres undefined)	-5	60*	5	-8	-18	2	29
O=C(COC(=O)Cc1c(F)cccc1Cl)Nc1nnc(-c2ccccc2)o1	0	19	·	19	6	2	·
c1csc(-c2nc(NCC3CCCO3)c3ccccc3n2)c1 (centres undefined)	1	6	-8	9	5	0	·
CCC(C)NC(=O)Cn1ccc2cc(S(=O)(=O)N3CCCCCC3)ccc21 (centres undefined)	0	22	-2	-10	-3	0	·
CCOC(=O)c1cnc(-c2ccccc2O)nc1Cl	-2	9	-2	-10	-9	1	·
COc1ccc2nc(SCC(=O)N3CC(=O)Nc4ccccc43)c(C#N)cc2c1	0	65*	5	15	19	0	68*	Full FLuc ctr=46*
CCCNC(=O)c1ccc(N2CCC3(CC2)CC(c2cccc(Br)c2)=NO3)c([N+](=O)[O-])c1	-1	19	35	6	22	2	·
COc1cc(OC)c2c(-c3ccccc3)cc(=O)oc2c1C(CCN1CCCCC1)c1ccc2c(c1)OCO2 (centres undefined)	24	99*	17	-6	17	0	30
c1ccc(-c2cc(-c3nnc4n3N=C(c3ccc5ccccc5c3)CS4)[nH]n2)cc1	18	57*	11	-20	-5	-1	78*	Full FLuc ctr=76*
COC(=O)C1=C(C(=O)OC)[C@@H]2N(Cc3ccccc3)c3ccccc3[C@@]23C[C@@H](C(=O)OC)N(C(=O)COCc2ccccc2)C3=N1	0	63*	-8	23	17	0	21
Cc1ccc2c(C)nc(Nc3nc(CSc4nnnn4-c4ccccc4)cc(=O)[nH]3)nc2c1	7	89*	-7	11	5	0	61*	Full FLuc ctr=63*

Assay outcomes deposited in PubChem BioAssay by several laboratories.
